These results are taken from the supplement of paper PMC6555819.

The test system of the first assay is PPARa:RXRa (NR concentration 270 nM, RXRa partner concentration 90 nM). Nature of the assay: PBM binding z-score (relative to random genomic background probes); higher = stronger binding; sequences stand for … in GC…GCGATTGACAGCGTAGAATGAAGG
The procedure, abridged:
(§1)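 Random background probes are the reference for binding z-scores. These scores derive from regression-normalized fluorescence on custom Agilent 4×180K protein-binding microarrays incubated 1 h with ligand-free nuclear receptor dimers. Binding was detected with antibodies against each partner (one per run).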
Sequence TCTGCTAGGTCAACGATGGACAGCTAATCTGCTA returned a PBM binding z-score of 3.07. In the case of TCATATAGGTAAAGGTTAAAGTCGAACGATATGA, the PBM binding z-score was 4.34. For the sequence ACTAGTAGGCCAAGTTTGGGTCACTCAAACAAAG, the PBM binding z-score turned out to be 2.34. The same measure, in the same setting: the figure for TCTTGTAGAACAGCAGGTTAAGAAAGCTGGCCAA is 0.675; for CCTATTAGTTGACCATAAGGGCTACCGAAGCTCG it is -0.0868. With GCAGACAGGTGAAACGCGGGTAACTCAGGGTGGC, the PBM binding z-score is 0.839. For CCTAGTTGGTCAGGAGGTCAAACACCGGATATGA, the PBM binding z-score was found to be 4.55. In turn, TCGAGTAGGTTACAAATGGGGCATTCAGCTTTCT returned a PBM binding z-score of 1.25.

Sequence GCTGCTAGGTCAGGTAGGTCAGCTAACGGGTACG yielded a PBM binding z-score of 2.41. Still for that read-out and setting: the figure for CCTAGTTGGTGAAGGTCACACACGCTATAGGTAC is 3.66; for CTACCAAGGTGAACAAGGCCGTTGATTACTATTC it is 1.25; for TATACAGGGTCAAAGGCCAGAGTCCGAATGTCGA it is 5.85.

As for CGTCCAAGGTCAAAGGTCAGTGTAGAGATGACGG, the PBM binding z-score was found to be 7.25.

As to GTACGAAGGTGAATAGGTCGTTGATGAGTAGGCG, the PBM binding z-score turned out to be 2.15. Same read-out and setting: the figure for CCTTACGGGTCAAGGTTATAGTACGGGTGGTACG is 5.17; for ACAATGAGGTTATTAAGATCAGGGAATTGCGGTC it is 2.42; for TCGAGTAGGTTACCAATGGGGCACTCAGCTTTCT it is 0.966. Turning to CCTACTGGGCCATTCAGAGGTCCTTGATCATATG, the PBM binding z-score is 0.27.

The next assay concerns PPARg:RXRa (NR concentration 180 nM, RXRa partner concentration 90 nM). The description is as above. The method, boiled down:
as §1
Sequence ATCTCTAGGTAAAGATAGTTCGGTGAATGCAAAT came in with a PBM binding z-score of 0.266. TCTAGCAGTCCAGAGGGTCACTCAAGAGGTACGG had a PBM binding z-score of 0.609.

As for CCTAGCAGGCCAATCTGGGACACTCAAGGCTTGA, the PBM binding z-score is 0.255.

The sequence TCTGACAGGTGAAGGTAACTCAGGTACGCAGTCG came in with a PBM binding z-score of 0.602. Sequence TATACAGGCTCAAAGGCCAGAGTACGAATGTCGA gave a PBM binding z-score of 1.03. GGAACGAGGGCATTCGAGTTAATAGCATGGCGAT: the PBM binding z-score came to 1.18.

As for CCTACTGGGCCAATGGTCATTGATTCCAATGCTC, the PBM binding z-score is 4.15. The sequence GCTGCTAGGTCAACTGATGGTCGGCTAAAGCTCG returned a PBM binding z-score of 2.39. Still for that read-out and setting: then ACTCGGAGGACCAAGGTCAGAGCTACGCCAGTGA, with 0.947; and GGAACGAAGGCAAAGTTGATAGCATCTGTCGACG, with 2.69. In turn, GGAACGAGGGCATGCGAGTTGATAGCATGGCGAT came in with a PBM binding z-score of 0.979. The same measure, in the same setting: then TCTTGTAGATCACGCAGGTTAAGAAAGCCTGAGT, with -0.0924; and TCTTGTAGAACAAGCAGGTTAAGAAAGCCTGAGT, with -0.27. The same measure, in the same setting: the figure for AATACCGGGTCATCGTAGGCCAGAGTACGCACAG is 5.83; for CCTAGCAGGCCAATCTGAGTCACTCAAGGCTTGA it is -0.183. AGTCAAAGTTCATCTAGGTAAGGTAAGATATGCT: the PBM binding z-score stood at 6.22. In the case of AGAACAAGGGCAATGAGTTGATAGCACGGGTGGC, the PBM binding z-score is 1.26. CAAACTAGGGCACAGAGGTCAAAGTCCGTGCGTA yielded a PBM binding z-score of 7.92. In turn, ATCGAAAGGTCGACGGGGTGAGTATACACCGTTT gave a PBM binding z-score of 3.

TAGCCGAGGTCATGGGCCAGTATACCACGCGAAC had a PBM binding z-score of 7.45.

With TCTAGTTGGTCACGGAGGTAACACACGACGGGTA, the PBM binding z-score worked out at 1.34. Sequence CCTACTGGGCCAGGGTCATTGATCAGTCAAAGCA gave a PBM binding z-score of 3.23. Same read-out and setting: the figure for TCTGCTAGGTCAACGATGGACAGCTAATCTGCTA is 2.78; for TCATATAGGTAAAGGTTAAAGTCGAACGATATGA it is 5.57; for ACTAGTAGGCCAAGTTTGGGTCACTCAAACAAAG it is 2.17. In turn, TCTTGTAGAACAGCAGGTTAAGAAAGCTGGCCAA gave a PBM binding z-score of -0.134. On the same count and under the same terms, then CCTATTAGTTGACCATAAGGGCTACCGAAGCTCG, with 0.355; and GCAGACAGGTGAAACGCGGGTAACTCAGGGTGGC, with 0.342. In turn, CCTAGTTGGTCAGGAGGTCAAACACCGGATATGA registered a PBM binding z-score of 3.32. TCGAGTAGGTTACAAATGGGGCATTCAGCTTTCT: the PBM binding z-score came to 0.565.

Sequence GCTGCTAGGTCAGGTAGGTCAGCTAACGGGTACG had a PBM binding z-score of 1.45. Turning to CCTAGTTGGTGAAGGTCACACACGCTATAGGTAC, the PBM binding z-score was 2.32. On the same count and under the same terms, then CTACCAAGGTGAACAAGGCCGTTGATTACTATTC, with 0.647; and TATACAGGGTCAAAGGCCAGAGTCCGAATGTCGA, with 7.34; and CGTCCAAGGTCAAAGGTCAGTGTAGAGATGACGG, with 10.7.

Take GTACGAAGGTGAATAGGTCGTTGATGAGTAGGCG: the PBM binding z-score was found to be 1.38. The same measure, in the same setting: the figure for CCTTACGGGTCAAGGTTATAGTACGGGTGGTACG is 4.78; for ACAATGAGGTTATTAAGATCAGGGAATTGCGGTC it is 1.45; for TCGAGTAGGTTACCAATGGGGCACTCAGCTTTCT it is 0.351. Same read-out and setting: the figure for CCTACTGGGCCATTCAGAGGTCCTTGATCATATG is 0.118.
